# Screening results: PubChem, National Center for Advancing Translational Sciences (NCATS)
# Sampled rows, rich in hits. Any-hit rate of the full collection: about 10%.
# RORg inh – qHTS for inhibitors of ROR gamma transcriptional activity; Drosophila S2 Gal4-RORgamma UAS-luciferase reporter, 20 h; Nuclear receptor ROR-gamma (Mus musculus), P51450; actives 5.4% (n = 310,000); Potency, µM (highest dose often 53.6 µM), for inactives: top-dose activity change, negative = inhibition, actives largely listed as inhibitors; further: on the % scale 0 is the no-effect control and ±100 the full control effect; nearly all actives have a fitted effect of over 60% in size
# Target sequence (P51450 whole entry, looked up, the tested form may be a part): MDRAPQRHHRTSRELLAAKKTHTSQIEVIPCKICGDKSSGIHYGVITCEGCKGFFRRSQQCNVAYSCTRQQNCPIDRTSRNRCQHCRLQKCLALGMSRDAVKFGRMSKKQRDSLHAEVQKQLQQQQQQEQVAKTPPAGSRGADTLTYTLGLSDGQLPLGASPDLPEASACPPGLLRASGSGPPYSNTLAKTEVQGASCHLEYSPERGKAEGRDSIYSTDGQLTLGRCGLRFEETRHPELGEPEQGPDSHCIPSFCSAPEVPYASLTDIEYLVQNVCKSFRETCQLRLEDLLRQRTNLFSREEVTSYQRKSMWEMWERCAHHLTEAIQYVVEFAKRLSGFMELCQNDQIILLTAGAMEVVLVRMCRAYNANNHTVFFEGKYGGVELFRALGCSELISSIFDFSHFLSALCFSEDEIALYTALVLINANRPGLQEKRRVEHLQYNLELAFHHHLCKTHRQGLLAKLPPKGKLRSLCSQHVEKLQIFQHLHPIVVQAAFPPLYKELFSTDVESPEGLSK
#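 Stable Schneider cell line, Gal4 DNA-binding domain fused to ROR gamma, UAS-luciferase. Cmpd 1 hr RT → CuSO4 700 uM final → 20 hr RT → luciferase reagent 10 min → luminescence.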
# Gal4-VP16 FLuc – VP16 counterscreen qHTS for inhibitors of ROR gamma transcriptional activity; Drosophila S2 Gal4-VP16 UAS-luciferase, luminescence, 20 h; Potency, µM (titrated, usually from 53.6 µM), for inactives: at the top dose activity, negative = inhibition, usual class: inhibitors; actives 3.5% (n = 310,000); AID 2546, 2010;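 further: Gal4-VP16 expression switched on by copper sulfate through the metallothionein promoter; on the % scale 0 is the no-effect control and ±100 the full control effect; nearly all actives have a fitted effect of over 50% in size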
# KB-3-1 tox – qHTS assay for MDR1-selective chemotherapeutics: Primary screen using the parental adenocarcinoma cell KB-3-1. KB-3-1 viability, CellTiter-Glo ATP luminescence, 72 h. Potency, µM (doses to about 46.1 µM), most hits filed as cytotoxic. actives 1.4% (n = 400,000); further: on the % scale 0 is the no-effect control and ±100 the full control effect; nearly all actives have a fitted effect of over 60% in size
#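 Cytotoxicity in the drug-sensitive parental line KB-3-1 was scored as loss of CellTiter-Glo luminescence following 72 h incubation with compound. Values come from curve fitting of normalized concentration-response data.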
# MCF10A rereplic – A quantitative high throughput screen for small molecules that induce DNA re-replication in MCF 10a normal breast cells; MCF 10A DNA re-replication, Hoechst nuclear intensity, 48 h; Potency, µM (titrated, usually from 46.1 µM), without a hit: top-dose activity, positive = re-replication, actives largely listed as activators; actives 2.9% (n = 350,000); AID 624296, 2012; further: % of control where 0% means no effect; nearly all actives have a fitted effect of over 50% in size
# KB-V1 MDR tox – qHTS assay for MDR1-selective chemotherapeutics: Primary screen using the drug-selected MDR subline cells KB-V1; Potency, µM (highest dose often 46.1 µM), usual class: cytotoxic; actives 3.4% (n = 400,000); KB-V1 MDR cells viability, CellTiter-Glo, 72 h; further: on the % scale 0 is the no-effect control and ±100 the full control effect; nearly all actives have a fitted effect of over 60% in size
#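 KB-V1 MDR subline cells in DMEM (phenol-red free, 10% FBS) exposed to compounds in qHTS concentration series for 72 h at 37 degrees C. Viability read by CellTiter-Glo luminescence; concentration-effect curves fitted after normalization and correction.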
# SW480 rereplic – A quantitative high throughput screen for small molecules that induce DNA re-replication in SW480 colon adenocarcinoma cells. Potency, µM (top dose mostly 46.1 µM), inactives show at the highest dose re-replication activation, hits mostly activators. actives 1.8% (n = 340,000). SW480 DNA re-replication, Hoechst DNA content imaging, 48 h. AID 624297, 2012; further: % of control where 0% means no effect; nearly all actives have a fitted effect of over 55% in size
#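 Treated cells incubate 48 hr (37 C, 5% CO2), are stained 40 min with Hoechst, and nuclear fluorescence is enumerated; a rise in nuclei with high DNA signal marks re-replication.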
# * hit, by the source's call; i = inactive; ? = inconclusive; nt = no result shown; [ ] = another dose, or the depositor's remark. The call rests on the fitted dose curve; in most records, active means well fitted curve in the direction sought with a large enough effect; inconclusive means small, poorly fitted or top-dose-only effect, or another doubt; inactive means no such curve, though single readings can be large; an effect the other way counts as inactive or inconclusive. Potency means the concentration at half of the fitted maximal effect.
SMILES,RORg inh,Gal4-VP16 FLuc,KB-3-1 tox,MCF10A rereplic,KB-V1 MDR tox,SW480 rereplic
Clc1cccc(-c2nc(NCc3cccnc3)c3ccccc3n2)c1,-37%,-2%,i,?,15µM*,15%
CCOc1ccc(/C=C/C(=O)Oc2ccc(OC)cc2)cc1,-21%,-20%,i,5%,?,15µM*
CCOC(=O)C1(C)CCCN(C(=O)c2cccnc2)C1 (stereo not given),nt,nt,i,nt,i,nt
CNC(=S)Nc1ccc([N+](=O)[O-])cc1C,-5%,2%,i,-17%,i,-9%
C=C(C)CSc1nc2sc3c(c2c(=O)n1-c1ccccc1)CC(C(C)C)OC3 (stereo not given),nt,nt,i,nt,?,nt
O=C(Cc1ccc(Br)cc1)Nc1ncc([N+](=O)[O-])s1,?,?,21µM*,?,?,6%
O=C(c1ccco1)N1CCN(C(=O)c2ccco2)CC1,nt,nt,i,nt,i,nt
Cc1cc(-c2n[nH]c(=S)n2-c2ccccc2C)cs1,2.8µM*,6.3µM*,i,2%,i,0%
C[C@]12CCC(=O)C=C1CC[C@@H]1[C@@H]2[C@@H](O)C[C@]2(C=O)[C@@H](C(=O)CO)CC[C@@H]12,nt,nt,i,-10%,i,-62%
O=C(N/N=C/c1cc([N+](=O)[O-])ccc1O)c1c[nH]c2ccccc12,5µM*,?,?,12%,?,8%
COc1ccc(NC(=O)c2c(NCc3cccc(F)c3)sc3c2CCC3)c(OC)c1,nt,nt,i,nt,i,nt
Cc1cc(C)c2sc(N(Cc3cccnc3)C(=O)CCOc3ccccc3)nc2c1,nt,nt,i,nt,i,nt
Cc1ccccc1NC(=O)C(=O)NCCc1ccccc1,40%,-2%,i,?,?,1%
COc1ccccc1N1C(=S)N=C(Nc2c(C)cccc2C)C12CCCC2,7.9µM*,?,i,1%,i,4%
COC(=O)c1ccc(C(NC(=O)OCc2ccccc2)/C(=C/[C@@H](C)C(=O)NCC2CC2)c2cccnc2)cc1 (stereo not given in full),21%,-4%,nt,nt,nt,nt
CC(C)c1ccc(O)c(NC(=S)NC(=O)c2ccc3c(c2)OCO3)c1,0.56µM*,1.4µM*,i,?,i,-1%
Cc1sc2nc(-c3ccccn3)[nH]c(=O)c2c1-c1ccccc1,1.1µM*,4.5µM*,?,?,i,23µM*
CCOC(=O)c1cc(S(=O)(=O)N2CCN(c3ccccc3F)CC2)[nH]n1,nt,nt,i,nt,i,nt
O=c1c2ccccc2nc(-c2cccc(Cl)c2)n1O,1%[0.365 µM],nt,?,2%,?,-3%
Oc1nc(Nc2ccccc2)sc1/C=C1\C=Nc2ccccc21,-8%,4%,i,21µM*,i,16%
Cc1cc(C)n(CC(=O)N/N=C/c2cc(Br)cc([N+](=O)[O-])c2O)n1,0.63µM*,0.89µM*,i,?,i,4%
CN(C)S(=O)(=O)c1ccc(NC(=O)c2cc(-c3cccs3)nc3ccccc23)cc1,-1%,-3%,i,?,?,-2%
Cc1cccn2c(=O)c3cc(C(=O)NCCN4CCOCC4)c(=N)n(CCCN4CCOCC4)c3nc12,2%,-3%,i,?,i,1.2µM*
Cc1cccc(C)c1NC1=NC(=S)N(c2ccc(C(=O)O)cc2)C12CCCCC2,20%,2%,i,4%,?,-2%
CSc1ccc(/C=N/Nc2nc(C)cc(C)n2)cc1,11µM*,?,i,3%,?,-4%
